Screens: PubChem, several laboratories
HSF1 inhib = HSF1 inhibitors in luciferase reporter cells, primary screen, cell-based, NIH3T3, luminescence; 300,000 compounds, 0.77% hits; NIH3T3-HGL HSE-luciferase, MG132-induced, luminescence 8 h; hits give low values; activity change, negative = inhibition, % at 7.5 µM (by protocol);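 active = more than half of replicate wells show activity change below -50%, luminescence cut by over half; inconclusive = some wells, but at most half, below -50%; inactive = no replicate well below -50%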;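 note: luciferase reports HSF-1 transcriptional activity via heat shock element; 0% = median of DMSO wells and -100% = zero luminescence signal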
ARNT TACC3 PPI = disruptors of ARNT/TACC3 protein interaction, primary screen, biochemical, AlphaScreen, single concentration. Transforming acidic coiled-coil-containing protein 3 (Homo sapiens), Q9Y6A5. 390,000 compounds, 0.66% hits. AlphaScreen His-ARNT PAS-B/GST-TACC3 binding, luminescence; TACC3 fragment carries E629A point mutation. inhibition, % at 9.99 µM;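 active = mean inhibition of replicates at least 50% and at least half of replicates each reaching 50%; inconclusive = half or more replicates reach 50% but mean below 50%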;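 note: 0% = complete ARNT plus TACC3 wells and 100% = ARNT alone without TACC3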
HSF1 activator = HSF-1 activators, primary screen, NIH3T3-HGL cells, MG132 stress, luminescence, single point; NIH3T3-HGL HSF-1 luciferase reporter, 8 h; 100% = twice DMSO control signal; 300,000 compounds, 1.7% hits; activation, % at 9 µM; AID 504408, 2011;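 active = mean replicate activation of at least 50% with a set share of replicates each reaching 50%; inconclusive = only one of those two conditions met; inactive = mean below 50% and too few replicates reaching it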;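 note: 0% = median of the neutral control wells and 100% = twice that signal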
HSP90 inh = HSP90 inhibitors, primary screen, cell lysate, luminescence. 290,000 compounds, 0.91% hits. AID 1789, 2009. Rabbit reticulocyte lysate, luciferase refolding luminescence, 3 h. Heat shock protein HSP 90 (rabbit reticulocyte lysate; luciferase refolding). inhibition, % at 5.6 µM;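 active = inhibition above the screen-wide mean plus 3 SD, computed separately per campaign, cut at about 16% in these data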;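 note: 0% = DMSO wells and 100% = 60 µM geldanamycin wells; inhibitors lower the luminescence because luciferase stays unfolded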
HIF activator = HIF pathway transcriptional activators, primary screen, cell-based, U2OS HRE-luciferase, luminescence | activation, % at 7.5 µM (by protocol) | AID 1910, 2009 | U2OS HRE-luciferase reporter; normalized: DMSO 0%, desferrioxamine 100% | 300,000 compounds, 0.32% hits;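 active = mean activation of at least 10% of the iron chelator positive control signal, with at least half of replicates also reaching 10%; inconclusive = mean and replicate majority disagree about reaching 10%; inactive = mean and most replicates under 10%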
AlphaScreen ctr = AlphaScreen signal interference compounds, dose response, artefact control for ARNT-TACC3 interaction inhibitor project, biochemical, luminescence, cherry-pick | shares compounds with ARNT TACC3 PPI | His-ARNT PASB-GST AlphaScreen artifact counter-screen | AC50, µM (series often up to 68 µM), for inactives: at the highest dose activity change, negative = signal decrease | 1,200 compounds, 50% hits;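 active = every separate test run was called active for a drop in luminescence, with AC50 within twice the top valid dose, actives reach about 71 µM in these data; inconclusive = the separate test runs disagree in their calls; inactive = all runs inactive, including signal change in the wrong direction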
* marks the source's active call; other numbers are inactive results; ? = inconclusive; . = no result shown; + = active, no number; [ ] = another dose, or the depositor's remark. Only some compounds are listed: those with a hit (about 3.1% of all), similar ones and a draw of the others.

SMILES | HSF1 inhib | ARNT TACC3 PPI | HSF1 activator | HSP90 inh | HIF activator | AlphaScreen ctr
Nc1c(-c2ccc(Cl)cc2)cnc2c(-c3ccc(F)cc3)cnn12 | 4 | 0 | 7 | -3 | 5 | .
COc1ccc(NC(=S)N/N=C/c2ccc(F)c(F)c2)cc1 | 16 | 1 | 8 | 0 | 3 | .
O=C(CNCc1ccccn1)N1CCc2ccccc2C1 | 5 | 77* | 21 | 11 | 0 | 17µM*
COc1ccc(Nc2nc(N)nc(CN3CCOCC3)n2)cc1 | -4 | 40* | -5 | -1 | 0 | 0%
O=C(NCCc1ccccc1)c1cccc(S(=O)(=O)NCc2ccccc2)c1 | -2 | -2 | -8 | . | 1 | .
O=C(NCCCn1ccnc1)c1ccncc1 | -1 | -5 | -1 | 0 | 0 | .
Cc1cc(NC(=O)c2ccc(NC(=O)c3cccs3)cc2)no1 | 1 | 4 | 10 | 3 | 0 | .
C[C@]12CC[C@H](O)CC1=CCC1C2CC[C@@]2(C)C1CC[C@@H]2NC(=O)[C@@H](N)Cc1cnc[nH]1 (stereo partly drawn) | . | 62* | . | . | . | -12%
CCSc1nnc(NC(=O)c2ccccn2)s1 | 43 | 52* | ? | 13 | -29 | 31µM*
CCCNC(=O)[C@@H]1[C@@H](CO)[C@@H]2Cn3c(ccc(-c4ccccc4OC)c3=O)[C@@H]2N1CC | . | -6 | . | . | . | .
Cc1ccc(S(=O)(=O)N(C)C[C@H]2Oc3ccc(NS(=O)(=O)c4ccccc4)cc3CC(=O)N([C@H](C)CO)C[C@@H]2C)cc1 | . | -6 | . | . | . | .
CCC(=O)N(C)C[C@@H]1Oc2cc(C#Cc3ccncc3)ccc2S(=O)(=O)N([C@H](C)CO)C[C@H]1C | . | 0 | . | . | . | .
COC(=O)c1ccc(NC(=O)CSc2nc3ccccc3c(=O)[nH]2)cc1 | 1 | -3 | 5 | 2 | 0 | .
CCO/C=C1/C(=O)N(Cc2ccccc2)C(=O)c2ccccc21 | -9 | 25* | 11 | -1 | 0 | 0%
CCCNC(=O)Nc1ccc2c(c1)OC[C@H](C)N(C(=O)c1ccccc1F)C[C@@H](C)[C@@H](OC)CN(C)C2=O | . | 53* | . | . | . | -2%[42 µM]
C[C@@H]1CN([C@H](C)CO)C(=O)c2cc(NC(=O)Nc3ccc(F)cc3)ccc2O[C@@H]1CN(C)Cc1ccccc1 | . | 2 | . | . | . | .
COc1cccc(C2C(C(=O)c3cc4ccccc4o3)=C(O)C(=O)N2c2cc(C)on2)c1OC (stereo not drawn) | 5 | -1 | 6 | 3 | 0 | .
O=C(C[C@@H]1C[C@@H]2c3cc(NC(=O)C4CCOCC4)ccc3O[C@@H]2[C@H](CO)O1)NCc1cccnc1 | . | 55* | . | . | . | 3%[42 µM]
O=C(O)COc1ccccc1/C=N/NC(=O)c1cccc(S(=O)(=O)Nc2cccc(Cl)c2)c1 | 5 | 52* | 11 | -3 | 0 | 71µM*
COc1cccc(/C=N/NC(=O)C(=O)N2CCCCCC2)c1O | 2 | 60* | -7 | -7 | 1 | -19%
C[C@H](CO)N1C[C@H](C)[C@@H](CN(C)Cc2cncnc2)Oc2ncc(/C=C/c3ccccc3)cc2C1=O | . | -1 | . | . | . | .
c1ccc(-c2nc3ccccc3[nH]2)nc1 | 13 | 59* | 15 | 5 | 1 | -16%
c1ccc(-c2cccc(CNc3nc(-c4ccccn4)nnc3-c3ccccc3)c2)cc1 | . | . | . | . | . | 7.1µM*
CC(OC(=O)Cc1c(F)cccc1Cl)C(=O)NC1(C#N)CCCCC1 (stereo not drawn) | -2 | + | -3 | . | -2 | -8%
Cc1csc2nc(CSc3nncn3-c3ccccc3)c(Br)n12 | -6 | -2 | -13 | 3 | 0 | .
C/C(=N\NC(=O)C(c1ccccc1)c1ccccc1)c1ccc(O)cc1 | 4 | 60* | 25 | 1 | -1 | -15%
COCCC1CCCCN1C(=O)c1cccc(OC2CCN(S(C)(=O)=O)CC2)c1 (stereo not drawn) | -3 | 32 | -4 | -7 | 0 | .
